# Measurements: PubChem BioAssay (NCI)
# Compounds without any hit were thinned out: in the full panel of roughly 83,000, 20% have a hit.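 Cell lines were cultured in 96-well plates, exposed to a single compound concentration, and assessed for percent growth 48 hours later.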 The source made the active and inactive calls. Rule for the calls: active = growth percent below 10; inactive = the rest.
# Tested on: MDA-MB-468 breast
# Test: NCI-60 one-dose screen, 48 h (100 = growth as untreated, 0 = no growth, -100 = all killed)
# Conditions: 10 µM unless noted
row,SMILES,growth
1,CCc1nn2c(-c3cc(OC)c(OC)c(OC)c3)c(-c3cc(OC)c(OC)c(OC)c3)nc2s1,49.3% (inactive)
2,OCCN1CCCCCCC1,101% (inactive)
3,Cc1cc(I)nc2ccccc12,109% (inactive)
4,Cc1ccc2sc3c(c2c1)OC(N)=C(C#N)C3c1ccc(Cl)cc1 (stereo not given),-18.7% (active)
5,CNC(=O)c1cc(Oc2ccc3nc(NC(=O)Nc4ccc(Cl)cc4)sc3c2)ccn1,55.1% (inactive)
6,C(=N\Nc1ccccn1)/c1ccccn1,-38.7% (active)
7,C=C1CC[C@@H]2[C@](C)(COC(C)=O)[C@H](OC(C)=O)CC[C@@]2(C)[C@@H]1CC(Nc1ccc(S(=O)(=O)Nc2nccc(C)n2)cc1)C1=CCOC1=O (stereo not given in full),-45.8% (active)
8,CC[N+](C)(CC)CCCC(C)Nc1ccnc2cc(Cl)ccc12 (stereo not given),119% (inactive)
9,COC(=O)C(Cc1ccccc1)Nc1nc(NC(Cc2ccccc2)C(=O)OC)nc(N2CCOCC2)n1 (stereo not given),108% (inactive)
10,Cc1cc(-c2ccc(N=Nc3c(S(=O)(=O)O)cc4cc(S(=O)(=O)O)cc(O)c4c3O)c(C)c2)ccc1N=Nc1c(S(=O)(=O)O)cc2cc(S(=O)(=O)O)cc(O)c2c1O,109% (inactive)
11,COc1cc(C)c(Cc2cnc(N)nc2N)cc1OC,116% (inactive)
12,CCOC(=O)c1[nH]cc2c1CCc1sc(Nc3ccccn3)nc1-2,46.9% (inactive)
13,Cc1[nH]c(C(=O)Nc2ccc(S(=O)(=O)N3CCCCC3)cc2OCCOCCOCCOCCOCCOCCOCCOCCOCCOc2cc(S(=O)(=O)N3CCCCC3)ccc2NC(=O)c2[nH]c(C)c3c2CCCCC3=O)c2c1C(=O)CCCC2,-11.1% (active)
14,COC1C/C(=N\O)C2OC(c3ccccc3)OCC2O1 (stereo not given),105% (inactive)
15,COc1ccc(/C=N/C2=C(C#N)C(c3ccc(N(C)C)cc3)c3ccc4ccccc4c3O2)cc1 (stereo not given),84.3% (inactive)
16,Fc1ccc(-c2nc(Nc3ccc(-c4nc5ccccc5[nH]4)cc3)nc(N3CCOCC3)n2)cc1,-84% (active)
17,c1ccc(-c2n(Cc3ccc4ccccc4n3)c3ccccc3[n+]2Cc2ccc3ccccc3n2)cc1,-34.3% (active)
18,CC(=O)Nc1ccc(C(=O)/C=C/c2ccccc2)cc1,90.8% (inactive)
19,Clc1ccc(-c2cn(-c3ccccc3)c(-c3ccccc3)n2)c(Cl)c1,-61.3% (active)
20,COC(=O)C1CN(S(=O)(=O)/N=C2\NC(=O)NC2=C(Cl)Cl)C1,72.5% (inactive)

row,SMILES,growth
1,O=C([C@H]1C[C@H]1c1ccc(S(F)(F)(F)(F)F)cc1)N1CCN(c2cc(Cl)ccc2C(F)(F)F)CC1,58.9% (inactive)
2,Cc1cc(C(=O)/C=C/c2ccc[nH]2)ccc1-n1ccc(C(F)(F)F)n1,90.2% (inactive)
3,C#Cc1nc(/C=C/C(=O)c2nccn2C)cs1,-28.5% (active)
4,COc1ccc(C2CC(c3cccc(Nc4ccncc4)c3)=NN2c2cc(Cl)cc(Cl)c2)cc1 (stereo not given),43.3% (inactive)
5,CC(=O)c1cc2ccccc2o1,109% (inactive)
6,COc1ccc(-c2nc(C#N)c(N3CCC(S(=O)(=O)N4CCOCC4)CC3)o2)cc1,107% (inactive)
7,O=C(N/N=C/c1ccc(Br)s1)c1[nH]c2ccc(Br)cc2c1-c1ccccc1,-5.18% (active)
8,CC1(C)OC2C(COC(c3ccccc3)(c3ccccc3)c3ccccc3)OC(c3c[nH]c4c(N)ncnc34)C2O1 (stereo not given),30% (inactive)
9,CCOC(=O)c1cc(C(=O)c2cc(OC)c(OC)c(OC)c2)n2ccccc12,-7.14% (active)
10,C=CCc1c2c(c(OC)c3ccoc13)C(=O)/C(=C/c1ccccc1OC)O2,-3.89% (active)
11,CC(C)C1=NOC(=O)C1=Cc1cn(-c2ccccc2)nc1-c1ccccc1,97.2% (inactive)
12,CCN(CC)CCOc1ccc(C(=C(C)c2ccc(OC)cc2)c2ccc(OCCN(CC)CC)cc2)cc1,-70.1% (active)
13,CCN(CC)CCNCC(O)Cc1ccc(OC)cc1 (stereo not given),105% (inactive)
14,CCCCCCCCCCCC1=NC(C)(C)CN1CCO,15% (inactive)
15,COC(=O)[C@H](Cc1cn(C)cn1)NC(=O)[C@H](CC(C)C)NC(=O)Nc1cc(C(F)(F)F)cc(C(F)(F)F)c1,-72.1% [100 µM] (active)
16,CC(C)c1nn(-c2ccccc2)c(N2CCCCC2)c1/C=N/NC(N)=S,89.6% (inactive)
17,CCOc1cccc(-c2nc3sccn3c2-c2ccnc(S(C)(=O)=O)n2)c1,-0.693% (active)
18,COc1ccc(C2=C(c3cn(C)c4ccccc34)C(=O)OC2)cc1OC,1.23% (active)
19,NC(N)=Nc1cc2ccccc2c2ccccc12,54.4% (inactive)
20,COc1ccc(-c2cc(-c3cccc4ccccc34)n3c(n2)nc2ccccc23)cc1OC,63.2% (inactive)
